# Measurements reported in paper PMC11006913.
# Where a chain is given by its changes, count along the chain named.
# Key:
# Assay in all cases: PBM; 200 nM protein, PBS
# Settings in all cases: dsDNA, one strand shown
# HOXB9 [1] = biological target: HOXB9 (Homo sapiens, UniProt P17482 171-250, T197M)
# HOXC9 [2] = biological target: HOXC9 (Homo sapiens, UniProt P31274 178-260, K195R)
# HOXB9 [3] = biological target: HOXB9 (Homo sapiens, UniProt P17482 171-250)
# HOXC9 [4] = biological target: HOXC9 (Homo sapiens, UniProt P31274 178-260)
# Sequence of HOXC9 (Homo sapiens, UniProt P31274 178-260) (P31274 178-260): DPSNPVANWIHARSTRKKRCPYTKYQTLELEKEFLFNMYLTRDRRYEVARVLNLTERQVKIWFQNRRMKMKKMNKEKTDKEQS
# HOXC9 [5] = biological target: HOXC9 (Homo sapiens, UniProt P31274 178-260, R193K)
# Sequence of HOXC9 (Homo sapiens, UniProt P31274 178-260, R193K) (P31274 178-260 R193K): as the sequence (P31274 178-260) above, with R16K counted along it
# HOXB9 [6] = biological target: HOXB9 (Homo sapiens, UniProt P17482 171-250, R186Q)
# Sequence of HOXB9 (Homo sapiens, UniProt P17482 171-250, R186Q) (P17482 171-250 R186Q): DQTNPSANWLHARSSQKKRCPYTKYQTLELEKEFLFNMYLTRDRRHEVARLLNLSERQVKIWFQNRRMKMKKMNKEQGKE
# HOXC9 [7] = biological target: HOXC9 (Homo sapiens, UniProt P31274 178-260, R222W)
# Sequence of HOXC9 (Homo sapiens, UniProt P31274 178-260, R222W) (P31274 178-260 R222W): as the sequence (P31274 178-260) above, with R45W counted along it
# ALX4 [8] = biological target: ALX4 (Homo sapiens, UniProt Q9H161 200-286)
# Sequence of ALX4 (Homo sapiens, UniProt Q9H161 200-286) (Q9H161 200-286): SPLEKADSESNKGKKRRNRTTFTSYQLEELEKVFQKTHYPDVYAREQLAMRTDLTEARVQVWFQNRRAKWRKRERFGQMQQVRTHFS
# PAX4 [9] = biological target: T1, PAX4 (Homo sapiens, UniProt O43316 9-242, R200K)
# T1 sequence: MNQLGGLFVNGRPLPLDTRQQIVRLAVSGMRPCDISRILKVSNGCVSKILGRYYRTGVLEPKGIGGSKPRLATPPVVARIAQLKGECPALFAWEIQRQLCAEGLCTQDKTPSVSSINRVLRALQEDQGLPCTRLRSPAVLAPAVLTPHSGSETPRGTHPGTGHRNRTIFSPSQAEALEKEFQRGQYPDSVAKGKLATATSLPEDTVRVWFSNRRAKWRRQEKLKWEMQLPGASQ
# PRRX1 [10] = biological target: PRRX1 (Homo sapiens, UniProt P54821 80-166, F113S)
# Sequence of PRRX1 (Homo sapiens, UniProt P54821 80-166, F113S) (P54821 80-166 F113S): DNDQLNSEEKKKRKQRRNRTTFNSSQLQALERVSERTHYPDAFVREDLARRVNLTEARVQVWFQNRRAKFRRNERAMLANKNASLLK
# PAX4 [11] = biological target: T2, PAX4 (Homo sapiens, UniProt O43316 9-242)
# T2 sequence: T1 sequence with K192R
# HOXB6 [12] = biological target: HOXB6 (Homo sapiens, UniProt P17509 132-218, K202E)
# Sequence of HOXB6 (Homo sapiens, UniProt P17509 132-218, K202E) (P17509 132-218 K202E): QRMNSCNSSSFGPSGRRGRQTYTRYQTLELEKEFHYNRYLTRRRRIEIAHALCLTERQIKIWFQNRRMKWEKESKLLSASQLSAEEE
# ALX4 [13] = biological target: ALX4 (Homo sapiens, UniProt Q9H161 200-286, Q225E)
# Sequence of ALX4 (Homo sapiens, UniProt Q9H161 200-286, Q225E) (Q9H161 200-286 Q225E): as the sequence (Q9H161 200-286) above, with Q26E counted along it
# ALX1 [14] = biological target: ALX1 (Homo sapiens, UniProt Q15699 118-204, L144V)
# Sequence of ALX1 (Homo sapiens, UniProt Q15699 118-204, L144V) (Q15699 118-204 L144V): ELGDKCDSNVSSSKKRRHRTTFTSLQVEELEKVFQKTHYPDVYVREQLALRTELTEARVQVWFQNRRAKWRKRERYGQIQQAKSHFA
# ALX3 [15] = biological target: ALX3 (Homo sapiens, UniProt O95076 139-225, N203Q)
# Sequence of ALX3 (Homo sapiens, UniProt O95076 139-225, N203Q) (O95076 139-225 N203Q): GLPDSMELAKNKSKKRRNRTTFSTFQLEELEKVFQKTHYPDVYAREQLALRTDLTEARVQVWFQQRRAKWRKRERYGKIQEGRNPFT
# PAX4 [16] = biological target: T3, PAX4 (Homo sapiens, UniProt O43316 9-242, R200Q)
# T3 sequence: T1 sequence with K192Q
# PAX4 [17] = biological target: T4, PAX4 (Homo sapiens, UniProt O43316 9-242, F177V)
# T4 sequence: T1 sequence with F169V, K192R
# ALX3 [18] = biological target: ALX3 (Homo sapiens, UniProt O95076 139-225)
# Sequence of ALX3 (Homo sapiens, UniProt O95076 139-225) (O95076 139-225): as the sequence (O95076 139-225 N203Q) above, with Q65N counted along it
# PAX4 [19] = biological target: T5, PAX4 (Homo sapiens, UniProt O43316 9-242, F177Y)
# T5 sequence: T1 sequence with F169Y, K192R
# ALX3 [20] = biological target: ALX3 (Homo sapiens, UniProt O95076 139-225, L168Q)
# Sequence of ALX3 (Homo sapiens, UniProt O95076 139-225, L168Q) (O95076 139-225 L168Q): as the sequence (O95076 139-225 N203Q) above, with L30Q, Q65N counted along it
# ALX3 [21] = biological target: ALX3 (Homo sapiens, UniProt O95076 139-225, L168V)
# Sequence of ALX3 (Homo sapiens, UniProt O95076 139-225, L168V) (O95076 139-225 L168V): as the sequence (O95076 139-225 N203Q) above, with L30V, Q65N counted along it
# HESX1 = HESX1 (Homo sapiens, UniProt Q9UBX0 95-180, F115L)
# Sequence of HESX1 (Q9UBX0 95-180 F115L): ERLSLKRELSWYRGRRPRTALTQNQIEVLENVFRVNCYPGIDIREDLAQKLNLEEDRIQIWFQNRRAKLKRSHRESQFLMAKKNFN
# PAX4 [22] = biological target: T6, PAX4 (Homo sapiens, UniProt O43316 9-242, R227W)
# T6 sequence: T1 sequence with K192R, R219W
# ALX3 [23] = biological target: ALX3 (Homo sapiens, UniProt O95076 139-225, N203S)
# Sequence of ALX3 (Homo sapiens, UniProt O95076 139-225, N203S) (O95076 139-225 N203S): as the sequence (O95076 139-225 N203Q) above, with Q65S counted along it
# PRRX1 [24] = biological target: PRRX1 (Homo sapiens, UniProt P54821 80-166)
# Sequence of PRRX1 (Homo sapiens, UniProt P54821 80-166) (P54821 80-166): as the sequence (P54821 80-166 F113S) above, with S34F counted along it
# ALX1 [25] = biological target: ALX1 (Homo sapiens, UniProt Q15699 118-204, L144R)
# Sequence of ALX1 (Homo sapiens, UniProt Q15699 118-204, L144R) (Q15699 118-204 L144R): as the sequence (Q15699 118-204 L144V) above, with V27R counted along it
# ALX1 [26] = biological target: ALX1 (Homo sapiens, UniProt Q15699 118-204)
# Sequence of ALX1 (Homo sapiens, UniProt Q15699 118-204) (Q15699 118-204): as the sequence (Q15699 118-204 L144V) above, with V27L counted along it
# HOXD13 [27] = biological target: HOXD13 (Homo sapiens, UniProt P35453 263-343, T313R)
# Sequence of HOXD13 (Homo sapiens, UniProt P35453 263-343, T313R) (P35453 263-343 T313R): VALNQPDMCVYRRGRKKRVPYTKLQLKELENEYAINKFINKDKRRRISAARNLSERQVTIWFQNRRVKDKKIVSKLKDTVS
# HOXD13 [28] = biological target: HOXD13 (Homo sapiens, UniProt P35453 263-343)
# Sequence of HOXD13 (Homo sapiens, UniProt P35453 263-343) (P35453 263-343): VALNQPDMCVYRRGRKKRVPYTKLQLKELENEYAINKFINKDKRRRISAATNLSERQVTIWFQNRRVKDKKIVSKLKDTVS
# HOXC10 = HOXC10 (Homo sapiens, UniProt Q9NYD6 254-340, K271E)
# Sequence of HOXC10 (Q9NYD6 254-340 K271E): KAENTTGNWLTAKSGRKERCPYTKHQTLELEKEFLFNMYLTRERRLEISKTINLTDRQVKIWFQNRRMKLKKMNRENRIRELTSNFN
# HOXD13 [29] = biological target: HOXD13 (Homo sapiens, UniProt P35453 263-343, T313A)
# Sequence of HOXD13 (Homo sapiens, UniProt P35453 263-343, T313A) (P35453 263-343 T313A): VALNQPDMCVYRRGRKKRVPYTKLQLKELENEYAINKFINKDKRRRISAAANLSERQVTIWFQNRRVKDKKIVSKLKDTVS
# NKX2-6 = biological target: T7, NKX2-6 (Homo sapiens, UniProt A6NCS4 118-204, R150C)
# T7 sequence: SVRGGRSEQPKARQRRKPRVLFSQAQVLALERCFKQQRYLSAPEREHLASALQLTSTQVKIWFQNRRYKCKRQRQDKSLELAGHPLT
# HOXB6 [30] = biological target: HOXB6 (Homo sapiens, UniProt P17509 132-218)
# Sequence of HOXB6 (Homo sapiens, UniProt P17509 132-218) (P17509 132-218): as the sequence (P17509 132-218 K202E) above, with E71K counted along it
# Sequence of HOXC9 (Homo sapiens, UniProt P31274 178-260, K195R) (P31274 178-260 K195R): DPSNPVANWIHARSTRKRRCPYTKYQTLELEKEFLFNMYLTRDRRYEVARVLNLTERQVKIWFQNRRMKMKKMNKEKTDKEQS
# Sequence of HOXB9 (Homo sapiens, UniProt P17482 171-250) (P17482 171-250): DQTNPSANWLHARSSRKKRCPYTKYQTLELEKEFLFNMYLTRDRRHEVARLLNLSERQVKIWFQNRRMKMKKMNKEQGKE
# Sequence of HOXB9 (Homo sapiens, UniProt P17482 171-250, T197M) (P17482 171-250 T197M): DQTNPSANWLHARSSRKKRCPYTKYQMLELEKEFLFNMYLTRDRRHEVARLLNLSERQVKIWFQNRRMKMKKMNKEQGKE
sequence,measurement,setting,value
ATAAAATG,binding signal,HOXB9 [1],"9.81 upbm affinity estimate (log intensity, higher = more binding, comparable within an allelic series)"
same,binding signal,HOXC9 [2],"12.5 upbm affinity estimate (log intensity, higher = more binding, comparable within an allelic series)"
same,binding signal,HOXB9 [3],"11.7 upbm affinity estimate (log intensity, higher = more binding, comparable within an allelic series)"
same,binding signal,HOXC9 [4],"12.6 upbm affinity estimate (log intensity, higher = more binding, comparable within an allelic series)"
same,binding signal,HOXC9 [5],"12.6 upbm affinity estimate (log intensity, higher = more binding, comparable within an allelic series)"
same,binding signal,HOXB9 [6],"11.6 upbm affinity estimate (log intensity, higher = more binding, comparable within an allelic series)"
same,binding signal,HOXC9 [7],"11 upbm affinity estimate (log intensity, higher = more binding, comparable within an allelic series)"
ATAAATTA,binding signal,HOXB9 [1],"9.96 upbm affinity estimate (log intensity, higher = more binding, comparable within an allelic series)"
same,binding signal,ALX4 [8],"13.6 upbm affinity estimate (log intensity, higher = more binding, comparable within an allelic series)"
same,binding signal,PAX4 [9],"11.7 upbm affinity estimate (log intensity, higher = more binding, comparable within an allelic series)"
same,binding signal,PRRX1 [10],"11.2 upbm affinity estimate (log intensity, higher = more binding, comparable within an allelic series)"
same,binding signal,PAX4 [11],"12.2 upbm affinity estimate (log intensity, higher = more binding, comparable within an allelic series)"
same,binding signal,HOXB6 [12],"10 upbm affinity estimate (log intensity, higher = more binding, comparable within an allelic series)"
same,binding signal,ALX4 [13],"12.6 upbm affinity estimate (log intensity, higher = more binding, comparable within an allelic series)"
same,binding signal,ALX1 [14],"11.4 upbm affinity estimate (log intensity, higher = more binding, comparable within an allelic series)"
same,binding signal,ALX3 [15],"8.61 upbm affinity estimate (log intensity, higher = more binding, comparable within an allelic series)"
same,binding signal,PAX4 [16],"11.8 upbm affinity estimate (log intensity, higher = more binding, comparable within an allelic series)"
same,binding signal,PAX4 [17],"10.7 upbm affinity estimate (log intensity, higher = more binding, comparable within an allelic series)"
same,binding signal,ALX3 [18],"12.3 upbm affinity estimate (log intensity, higher = more binding, comparable within an allelic series)"
same,binding signal,PAX4 [19],"11 upbm affinity estimate (log intensity, higher = more binding, comparable within an allelic series)"
same,binding signal,ALX3 [20],"10.2 upbm affinity estimate (log intensity, higher = more binding, comparable within an allelic series)"
same,binding signal,HOXC9 [7],"11 upbm affinity estimate (log intensity, higher = more binding, comparable within an allelic series)"
same,binding signal,ALX3 [21],"9.72 upbm affinity estimate (log intensity, higher = more binding, comparable within an allelic series)"
same,binding signal,HESX1,"7.82 upbm affinity estimate (log intensity, higher = more binding, comparable within an allelic series)"
same,binding signal,PAX4 [22],"11 upbm affinity estimate (log intensity, higher = more binding, comparable within an allelic series)"
same,binding signal,ALX3 [23],"8.71 upbm affinity estimate (log intensity, higher = more binding, comparable within an allelic series)"
same,binding signal,PRRX1 [24],"13.3 upbm affinity estimate (log intensity, higher = more binding, comparable within an allelic series)"
CCCAGGCC,binding signal,HOXB9 [1],"8.39 upbm affinity estimate (log intensity, higher = more binding, comparable within an allelic series)"
same,binding signal,HOXC9 [2],"9.5 upbm affinity estimate (log intensity, higher = more binding, comparable within an allelic series)"
same,binding signal,HOXB9 [3],"8.27 upbm affinity estimate (log intensity, higher = more binding, comparable within an allelic series)"
same,binding signal,HOXC9 [4],"9.64 upbm affinity estimate (log intensity, higher = more binding, comparable within an allelic series)"
same,binding signal,ALX1 [14],"6.55 upbm affinity estimate (log intensity, higher = more binding, comparable within an allelic series)"
same,binding signal,HOXC9 [5],"9.51 upbm affinity estimate (log intensity, higher = more binding, comparable within an allelic series)"
same,binding signal,ALX1 [25],"6.47 upbm affinity estimate (log intensity, higher = more binding, comparable within an allelic series)"
same,binding signal,HOXB9 [6],"8.29 upbm affinity estimate (log intensity, higher = more binding, comparable within an allelic series)"
same,binding signal,HOXC9 [7],"9.62 upbm affinity estimate (log intensity, higher = more binding, comparable within an allelic series)"
same,binding signal,ALX1 [26],"6.28 upbm affinity estimate (log intensity, higher = more binding, comparable within an allelic series)"
CCATAAAC,binding signal,HOXB9 [1],"9.33 upbm affinity estimate (log intensity, higher = more binding, comparable within an allelic series)"
same,binding signal,HOXC9 [2],"12.4 upbm affinity estimate (log intensity, higher = more binding, comparable within an allelic series)"
same,binding signal,HOXB9 [3],"11.8 upbm affinity estimate (log intensity, higher = more binding, comparable within an allelic series)"
same,binding signal,HOXC9 [4],"12.6 upbm affinity estimate (log intensity, higher = more binding, comparable within an allelic series)"
same,binding signal,HOXD13 [27],"10.8 upbm affinity estimate (log intensity, higher = more binding, comparable within an allelic series)"
same,binding signal,HOXC9 [5],"12.5 upbm affinity estimate (log intensity, higher = more binding, comparable within an allelic series)"
same,binding signal,HOXD13 [28],"12.1 upbm affinity estimate (log intensity, higher = more binding, comparable within an allelic series)"
same,binding signal,HOXC10,"11.3 upbm affinity estimate (log intensity, higher = more binding, comparable within an allelic series)"
same,binding signal,HOXD13 [29],"11.8 upbm affinity estimate (log intensity, higher = more binding, comparable within an allelic series)"
same,binding signal,HOXB9 [6],"11.5 upbm affinity estimate (log intensity, higher = more binding, comparable within an allelic series)"
same,binding signal,HOXC9 [7],"10.8 upbm affinity estimate (log intensity, higher = more binding, comparable within an allelic series)"
AGGCCTGG,binding signal,HOXB9 [1],"8.45 upbm affinity estimate (log intensity, higher = more binding, comparable within an allelic series)"
same,binding signal,HOXB6 [12],"8.94 upbm affinity estimate (log intensity, higher = more binding, comparable within an allelic series)"
same,binding signal,HOXB9 [3],"8.43 upbm affinity estimate (log intensity, higher = more binding, comparable within an allelic series)"
same,binding signal,NKX2-6,"9.48 upbm affinity estimate (log intensity, higher = more binding, comparable within an allelic series)"
same,binding signal,HOXB9 [6],"8.44 upbm affinity estimate (log intensity, higher = more binding, comparable within an allelic series)"
same,binding signal,HOXB6 [30],"8.97 upbm affinity estimate (log intensity, higher = more binding, comparable within an allelic series)"
AATTATAT,binding signal,HOXB9 [1],"9.99 upbm affinity estimate (log intensity, higher = more binding, comparable within an allelic series)"
same,binding signal,PRRX1 [10],"11.1 upbm affinity estimate (log intensity, higher = more binding, comparable within an allelic series)"
same,binding signal,HOXB6 [12],"9.99 upbm affinity estimate (log intensity, higher = more binding, comparable within an allelic series)"
CCGCTCCG,binding signal,HOXB9 [1],"8.44 upbm affinity estimate (log intensity, higher = more binding, comparable within an allelic series)"
same,binding signal,HOXC9 [2],"9.63 upbm affinity estimate (log intensity, higher = more binding, comparable within an allelic series)"
same,binding signal,HOXB9 [3],"8.59 upbm affinity estimate (log intensity, higher = more binding, comparable within an allelic series)"
same,binding signal,HOXC9 [4],"9.73 upbm affinity estimate (log intensity, higher = more binding, comparable within an allelic series)"
same,binding signal,HOXC9 [5],"9.74 upbm affinity estimate (log intensity, higher = more binding, comparable within an allelic series)"
same,binding signal,HOXB9 [6],"8.66 upbm affinity estimate (log intensity, higher = more binding, comparable within an allelic series)"
same,binding signal,HOXC9 [7],"9.7 upbm affinity estimate (log intensity, higher = more binding, comparable within an allelic series)"
ATTAATAC,binding signal,HOXB9 [1],"10.1 upbm affinity estimate (log intensity, higher = more binding, comparable within an allelic series)"
same,binding signal,PAX4 [9],"11.8 upbm affinity estimate (log intensity, higher = more binding, comparable within an allelic series)"
same,binding signal,PAX4 [11],"12.2 upbm affinity estimate (log intensity, higher = more binding, comparable within an allelic series)"
same,binding signal,HOXB6 [12],"10.1 upbm affinity estimate (log intensity, higher = more binding, comparable within an allelic series)"
same,binding signal,PAX4 [16],"11.8 upbm affinity estimate (log intensity, higher = more binding, comparable within an allelic series)"
same,binding signal,PAX4 [17],"10.6 upbm affinity estimate (log intensity, higher = more binding, comparable within an allelic series)"
same,binding signal,PAX4 [19],"11.1 upbm affinity estimate (log intensity, higher = more binding, comparable within an allelic series)"
same,binding signal,PAX4 [22],"11.1 upbm affinity estimate (log intensity, higher = more binding, comparable within an allelic series)"
